Laboratory results taken from PMC7862700, “An all-to-all approach to the identification of sequence-specific readers for epigenetic DNA modifications on cytosine”.

Tests used:
Test in all cases: DAPPL (digital affinity profiling via proximity ligation, sequencing); 10 mM Tris-HCl pH 7.5, 50 mM NaCl, 1 mM DTT, 4% glycerol, room temperature, 30 min; GST-TFs on glutathione beads, 16-mer random dsDNA library, 0.1% formaldehyde crosslink after washing; high values mean tight binding
Conditions in all cases: protein: recombinant; tags: N-terminal GST; dsDNA, one strand shown
[1] = molecular target: T1, FLI1 (Homo sapiens, UniProt Q01543 1-452)
T1 sequence: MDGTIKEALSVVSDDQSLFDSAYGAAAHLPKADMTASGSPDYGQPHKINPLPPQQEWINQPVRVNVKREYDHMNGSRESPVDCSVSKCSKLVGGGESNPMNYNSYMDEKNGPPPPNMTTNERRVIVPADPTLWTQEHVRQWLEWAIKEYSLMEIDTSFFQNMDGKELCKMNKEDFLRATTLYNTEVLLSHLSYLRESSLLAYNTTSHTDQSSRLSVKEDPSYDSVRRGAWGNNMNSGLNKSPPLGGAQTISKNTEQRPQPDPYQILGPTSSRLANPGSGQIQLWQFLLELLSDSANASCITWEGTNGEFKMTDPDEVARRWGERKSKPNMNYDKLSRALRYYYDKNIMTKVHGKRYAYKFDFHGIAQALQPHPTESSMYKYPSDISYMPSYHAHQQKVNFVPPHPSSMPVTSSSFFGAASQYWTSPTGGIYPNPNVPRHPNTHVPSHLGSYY
Method in brief: (§1)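 Human transcription factors carrying a GST fusion were produced in yeast, bound to glutathione beads, tagged with DNA barcodes and pooled together with a tag-only sample. Each pool was held with 200 nmole of a random double-stranded 16-mer DNA library in Tris/NaCl/DTT/glycerol buffer for 30 min at room temperature, then washed, crosslinked in 0.1% formaldehyde, proximity-ligated with BsaI/T4 ligase (1 h, 37 °C), PCR-amplified and sequenced on an Illumina NextSeq500. Binding signal is the read frequency of each hexamer for a given factor divided by its frequency in the tag-only sample.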

[2] = molecular target: T2, ELK1 (Homo sapiens, UniProt P19419 1-428)
T2 sequence: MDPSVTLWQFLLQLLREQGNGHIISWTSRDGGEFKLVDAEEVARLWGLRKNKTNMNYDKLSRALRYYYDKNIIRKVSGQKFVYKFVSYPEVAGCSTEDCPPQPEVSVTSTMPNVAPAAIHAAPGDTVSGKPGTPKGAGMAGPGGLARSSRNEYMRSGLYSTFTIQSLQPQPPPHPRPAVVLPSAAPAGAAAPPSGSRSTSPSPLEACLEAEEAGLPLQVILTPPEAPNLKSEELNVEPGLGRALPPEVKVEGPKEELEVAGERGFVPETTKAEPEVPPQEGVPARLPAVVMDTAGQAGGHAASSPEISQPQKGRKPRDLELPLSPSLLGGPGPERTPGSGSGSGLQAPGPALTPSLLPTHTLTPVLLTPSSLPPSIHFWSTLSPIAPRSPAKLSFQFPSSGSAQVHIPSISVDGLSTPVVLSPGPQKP
Method in brief: as §1

[3] = molecular target: T3, GABPA (Homo sapiens, UniProt Q06546 1-454)
T3 sequence: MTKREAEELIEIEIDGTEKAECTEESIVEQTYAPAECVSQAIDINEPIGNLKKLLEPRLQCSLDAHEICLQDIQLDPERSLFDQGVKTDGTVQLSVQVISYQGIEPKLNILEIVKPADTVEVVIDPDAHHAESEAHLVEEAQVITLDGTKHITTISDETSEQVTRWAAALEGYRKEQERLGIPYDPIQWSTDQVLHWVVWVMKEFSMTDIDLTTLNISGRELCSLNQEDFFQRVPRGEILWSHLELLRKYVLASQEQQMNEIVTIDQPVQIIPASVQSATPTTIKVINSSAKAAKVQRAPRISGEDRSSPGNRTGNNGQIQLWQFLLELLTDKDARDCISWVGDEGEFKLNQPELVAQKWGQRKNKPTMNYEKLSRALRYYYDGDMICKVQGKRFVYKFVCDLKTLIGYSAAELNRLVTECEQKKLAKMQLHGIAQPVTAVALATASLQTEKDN
Method in brief: as §1

[4] = molecular target: T4, ERG (Homo sapiens, UniProt P11308 1-479)
T4 sequence: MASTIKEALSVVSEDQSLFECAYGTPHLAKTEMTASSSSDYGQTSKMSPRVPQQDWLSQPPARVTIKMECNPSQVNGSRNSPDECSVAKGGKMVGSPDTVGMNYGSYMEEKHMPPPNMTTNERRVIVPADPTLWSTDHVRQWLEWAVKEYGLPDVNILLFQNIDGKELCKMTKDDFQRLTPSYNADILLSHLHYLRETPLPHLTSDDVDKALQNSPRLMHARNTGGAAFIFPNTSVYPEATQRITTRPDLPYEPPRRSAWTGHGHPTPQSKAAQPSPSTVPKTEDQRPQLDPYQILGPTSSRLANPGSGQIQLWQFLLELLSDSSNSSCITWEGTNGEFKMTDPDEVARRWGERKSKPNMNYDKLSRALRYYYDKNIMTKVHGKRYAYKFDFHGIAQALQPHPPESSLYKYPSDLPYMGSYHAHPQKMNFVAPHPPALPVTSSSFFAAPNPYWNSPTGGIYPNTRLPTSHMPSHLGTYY
Method in brief: as §1

[5] = molecular target: ELF1 (Homo sapiens, UniProt P32519 1-619)
Method in brief: as §1

[6] = molecular target: T5, EHF (Homo sapiens, UniProt Q9NZC4 1-300)
T5 sequence: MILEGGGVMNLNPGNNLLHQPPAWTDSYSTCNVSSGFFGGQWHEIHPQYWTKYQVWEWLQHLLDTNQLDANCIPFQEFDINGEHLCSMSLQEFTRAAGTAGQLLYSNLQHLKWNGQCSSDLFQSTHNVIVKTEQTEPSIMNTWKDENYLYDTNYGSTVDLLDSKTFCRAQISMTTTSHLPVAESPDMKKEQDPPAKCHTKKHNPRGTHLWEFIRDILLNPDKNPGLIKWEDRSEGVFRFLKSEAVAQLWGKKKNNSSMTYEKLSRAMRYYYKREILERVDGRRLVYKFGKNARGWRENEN
Method in brief: as §1

[7] = molecular target: SPI1 (Homo sapiens, UniProt P17947 1-270)
Method in brief: as §1

[8] = molecular target: SPIB (Homo sapiens, UniProt Q01892 1-262)
Method in brief: as §1

[9] = molecular target: T6, ELK3 (Homo sapiens, UniProt P41970 1-407)
T6 sequence: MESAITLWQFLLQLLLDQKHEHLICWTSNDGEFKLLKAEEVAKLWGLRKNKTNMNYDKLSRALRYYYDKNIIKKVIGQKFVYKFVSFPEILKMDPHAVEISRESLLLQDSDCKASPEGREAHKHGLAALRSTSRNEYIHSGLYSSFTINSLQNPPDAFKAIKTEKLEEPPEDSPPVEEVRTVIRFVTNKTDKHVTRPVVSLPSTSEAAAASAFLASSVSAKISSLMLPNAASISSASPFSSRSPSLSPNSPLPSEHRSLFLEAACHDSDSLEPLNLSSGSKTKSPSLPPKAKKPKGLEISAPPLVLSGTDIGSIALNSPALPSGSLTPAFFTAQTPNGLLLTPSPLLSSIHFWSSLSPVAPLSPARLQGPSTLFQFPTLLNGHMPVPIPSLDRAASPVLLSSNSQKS
Method in brief: as §1

[10] = molecular target: T7, FEV (Homo sapiens, UniProt Q99581 1-238)
T7 sequence: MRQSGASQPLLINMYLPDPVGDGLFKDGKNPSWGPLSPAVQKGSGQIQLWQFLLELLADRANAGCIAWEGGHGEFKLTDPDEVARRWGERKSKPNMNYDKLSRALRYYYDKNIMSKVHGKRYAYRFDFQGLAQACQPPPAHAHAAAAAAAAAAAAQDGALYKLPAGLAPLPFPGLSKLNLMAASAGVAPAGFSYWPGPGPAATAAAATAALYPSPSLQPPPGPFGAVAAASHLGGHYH
Method in brief: as §1

[11] = molecular target: ETV5 (Homo sapiens, UniProt P41161 1-510)
Method in brief: as §1

[12] = molecular target: T8, SPIC (Homo sapiens, UniProt Q8N5J4 1-248)
T8 sequence: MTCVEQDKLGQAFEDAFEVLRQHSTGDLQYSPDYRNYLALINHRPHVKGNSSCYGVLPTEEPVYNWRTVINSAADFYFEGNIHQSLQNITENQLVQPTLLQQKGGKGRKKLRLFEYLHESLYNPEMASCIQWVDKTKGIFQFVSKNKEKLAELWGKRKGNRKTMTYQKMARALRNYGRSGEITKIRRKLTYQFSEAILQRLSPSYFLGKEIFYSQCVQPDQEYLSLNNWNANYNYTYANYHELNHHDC
Method in brief: as §1

[13] = molecular target: ELF4 (Homo sapiens, UniProt Q99607 1-663)
Method in brief: as §1

[14] = molecular target: T9, ELK4 (Homo sapiens, UniProt P28324-2 1-405)
T9 sequence: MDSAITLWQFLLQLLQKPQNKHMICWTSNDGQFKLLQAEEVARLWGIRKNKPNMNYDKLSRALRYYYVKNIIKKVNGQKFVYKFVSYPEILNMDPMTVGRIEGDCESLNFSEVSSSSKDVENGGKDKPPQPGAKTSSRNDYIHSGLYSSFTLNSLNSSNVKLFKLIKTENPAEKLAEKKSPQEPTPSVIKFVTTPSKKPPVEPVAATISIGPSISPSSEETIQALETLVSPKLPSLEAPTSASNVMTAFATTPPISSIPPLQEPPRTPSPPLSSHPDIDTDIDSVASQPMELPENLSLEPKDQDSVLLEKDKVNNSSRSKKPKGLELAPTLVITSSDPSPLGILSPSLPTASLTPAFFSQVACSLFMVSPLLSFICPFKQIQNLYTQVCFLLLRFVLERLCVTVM
Method in brief: as §1

[15] = molecular target: T10, ELF3 (Homo sapiens, UniProt P78545 1-371)
T10 sequence: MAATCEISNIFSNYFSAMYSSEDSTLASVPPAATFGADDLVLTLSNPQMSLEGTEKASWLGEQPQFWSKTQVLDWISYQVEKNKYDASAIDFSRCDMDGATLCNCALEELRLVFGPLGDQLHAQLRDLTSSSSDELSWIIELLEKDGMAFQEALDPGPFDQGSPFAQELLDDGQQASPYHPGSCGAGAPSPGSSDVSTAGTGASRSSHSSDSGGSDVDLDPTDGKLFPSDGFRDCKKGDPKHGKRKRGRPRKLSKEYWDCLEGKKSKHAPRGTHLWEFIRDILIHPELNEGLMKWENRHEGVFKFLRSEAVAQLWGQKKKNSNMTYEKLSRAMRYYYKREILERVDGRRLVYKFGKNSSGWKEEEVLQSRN
Method in brief: as §1

[16] = molecular target: ETV1 (Homo sapiens, UniProt P50549 1-477)
Method in brief: as §1

ELF4, sequence (Q99607 whole entry): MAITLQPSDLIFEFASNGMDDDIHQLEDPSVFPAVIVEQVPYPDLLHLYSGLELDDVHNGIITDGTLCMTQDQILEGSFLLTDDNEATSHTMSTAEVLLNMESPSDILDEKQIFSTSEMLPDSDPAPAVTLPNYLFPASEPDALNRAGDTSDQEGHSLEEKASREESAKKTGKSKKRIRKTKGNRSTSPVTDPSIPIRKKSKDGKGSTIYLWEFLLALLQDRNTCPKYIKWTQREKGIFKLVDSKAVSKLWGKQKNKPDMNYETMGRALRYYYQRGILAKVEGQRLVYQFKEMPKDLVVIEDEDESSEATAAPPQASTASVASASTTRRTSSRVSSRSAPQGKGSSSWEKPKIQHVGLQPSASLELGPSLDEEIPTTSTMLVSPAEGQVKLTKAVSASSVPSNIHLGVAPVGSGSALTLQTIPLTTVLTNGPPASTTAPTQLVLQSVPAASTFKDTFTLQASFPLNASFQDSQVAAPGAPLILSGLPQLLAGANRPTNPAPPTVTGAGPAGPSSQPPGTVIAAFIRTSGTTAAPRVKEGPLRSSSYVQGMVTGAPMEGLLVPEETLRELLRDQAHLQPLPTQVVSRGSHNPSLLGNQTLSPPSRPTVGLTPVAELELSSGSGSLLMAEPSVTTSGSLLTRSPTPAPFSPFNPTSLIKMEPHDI
ETV1, sequence (P50549 whole entry): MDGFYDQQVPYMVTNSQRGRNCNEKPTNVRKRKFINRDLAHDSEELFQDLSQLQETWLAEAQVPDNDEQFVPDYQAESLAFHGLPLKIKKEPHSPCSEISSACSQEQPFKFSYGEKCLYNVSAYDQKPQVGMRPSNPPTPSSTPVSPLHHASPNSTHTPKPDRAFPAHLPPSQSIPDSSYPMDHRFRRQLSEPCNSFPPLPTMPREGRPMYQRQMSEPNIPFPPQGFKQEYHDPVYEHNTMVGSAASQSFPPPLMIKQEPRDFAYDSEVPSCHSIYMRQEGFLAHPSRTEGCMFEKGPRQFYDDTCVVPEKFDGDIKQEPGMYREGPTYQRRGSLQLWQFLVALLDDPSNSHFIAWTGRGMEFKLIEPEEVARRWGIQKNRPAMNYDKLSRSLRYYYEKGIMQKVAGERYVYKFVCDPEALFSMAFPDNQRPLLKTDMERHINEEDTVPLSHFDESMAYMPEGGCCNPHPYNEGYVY
ETV5, sequence (P41161 whole entry): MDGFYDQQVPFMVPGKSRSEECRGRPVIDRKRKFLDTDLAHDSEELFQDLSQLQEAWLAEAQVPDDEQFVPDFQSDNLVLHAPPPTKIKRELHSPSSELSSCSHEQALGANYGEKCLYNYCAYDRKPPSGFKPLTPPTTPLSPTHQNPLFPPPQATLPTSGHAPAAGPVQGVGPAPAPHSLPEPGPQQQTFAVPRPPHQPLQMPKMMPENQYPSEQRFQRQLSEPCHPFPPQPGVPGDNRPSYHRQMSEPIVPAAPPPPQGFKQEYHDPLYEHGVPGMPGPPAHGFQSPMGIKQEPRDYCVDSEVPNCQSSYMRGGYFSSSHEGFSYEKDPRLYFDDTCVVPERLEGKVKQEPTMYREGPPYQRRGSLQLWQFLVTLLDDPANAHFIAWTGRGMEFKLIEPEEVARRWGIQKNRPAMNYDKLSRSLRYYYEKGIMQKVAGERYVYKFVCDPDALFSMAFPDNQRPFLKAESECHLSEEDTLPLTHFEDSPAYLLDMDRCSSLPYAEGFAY
ELF1, sequence (P32519 whole entry): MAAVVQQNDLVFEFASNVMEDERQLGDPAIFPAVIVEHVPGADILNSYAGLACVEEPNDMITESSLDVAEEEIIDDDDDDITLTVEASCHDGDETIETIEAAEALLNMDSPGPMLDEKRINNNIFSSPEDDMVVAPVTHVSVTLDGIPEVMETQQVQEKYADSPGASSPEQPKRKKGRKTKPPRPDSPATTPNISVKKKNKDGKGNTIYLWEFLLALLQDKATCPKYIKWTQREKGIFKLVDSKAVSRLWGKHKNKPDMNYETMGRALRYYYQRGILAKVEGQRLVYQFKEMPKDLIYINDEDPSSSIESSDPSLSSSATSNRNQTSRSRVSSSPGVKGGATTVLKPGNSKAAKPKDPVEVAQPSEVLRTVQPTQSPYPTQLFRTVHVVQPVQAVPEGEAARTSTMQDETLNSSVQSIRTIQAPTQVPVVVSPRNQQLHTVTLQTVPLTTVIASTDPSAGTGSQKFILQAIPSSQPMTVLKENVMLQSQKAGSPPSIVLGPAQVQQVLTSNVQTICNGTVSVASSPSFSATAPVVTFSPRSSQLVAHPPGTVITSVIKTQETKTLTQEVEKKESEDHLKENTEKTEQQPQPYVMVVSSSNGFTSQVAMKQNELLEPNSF
SPIB, sequence (Q01892 whole entry): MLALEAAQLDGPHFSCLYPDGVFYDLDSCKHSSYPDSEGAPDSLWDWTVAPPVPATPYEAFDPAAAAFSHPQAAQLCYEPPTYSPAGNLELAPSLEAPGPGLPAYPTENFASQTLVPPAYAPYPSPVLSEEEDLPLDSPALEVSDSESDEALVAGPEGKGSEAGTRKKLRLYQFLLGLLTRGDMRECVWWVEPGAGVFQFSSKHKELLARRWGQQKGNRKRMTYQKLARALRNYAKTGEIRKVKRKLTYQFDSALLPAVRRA

| Sequence | binding signal [1] | binding signal [2] | binding signal [3] | binding signal [4] | binding signal [5] | binding signal [6] | binding signal [7] | binding signal [8] | binding signal [9] | binding signal [10] | binding signal [11] | binding signal [12] | binding signal [13] | binding signal [14] | binding signal [15] | binding signal [16] |
| --- | --- | --- | --- | --- | --- | --- | --- | --- | --- | --- | --- | --- | --- | --- | --- | --- |
| GCCAAT | 1.1 fold enrichment (6-mer frequency, TF over GST control) | 1.02 fold enrichment (6-mer frequency, TF over GST control) | 1.05 fold enrichment (6-mer frequency, TF over GST control) | 1 fold enrichment (6-mer frequency, TF over GST control) | 1.04 fold enrichment (6-mer frequency, TF over GST control) | 1.03 fold enrichment (6-mer frequency, TF over GST control) | 1.01 fold enrichment (6-mer frequency, TF over GST control) | 1.07 fold enrichment (6-mer frequency, TF over GST control) | 1.11 fold enrichment (6-mer frequency, TF over GST control) | 1.03 fold enrichment (6-mer frequency, TF over GST control) | 1.09 fold enrichment (6-mer frequency, TF over GST control) | 1.05 fold enrichment (6-mer frequency, TF over GST control) | 1.12 fold enrichment (6-mer frequency, TF over GST control) | 1.01 fold enrichment (6-mer frequency, TF over GST control) | 1.2 fold enrichment (6-mer frequency, TF over GST control) | 1.13 fold enrichment (6-mer frequency, TF over GST control) |
| CCAATG | 1.14 fold enrichment (6-mer frequency, TF over GST control) | 1.11 fold enrichment (6-mer frequency, TF over GST control) | 1.14 fold enrichment (6-mer frequency, TF over GST control) | 1 fold enrichment (6-mer frequency, TF over GST control) | 1.15 fold enrichment (6-mer frequency, TF over GST control) | 1.03 fold enrichment (6-mer frequency, TF over GST control) | 1.08 fold enrichment (6-mer frequency, TF over GST control) | 1.15 fold enrichment (6-mer frequency, TF over GST control) | 1.08 fold enrichment (6-mer frequency, TF over GST control) | 1.1 fold enrichment (6-mer frequency, TF over GST control) | 1.03 fold enrichment (6-mer frequency, TF over GST control) | 1.03 fold enrichment (6-mer frequency, TF over GST control) | 1.13 fold enrichment (6-mer frequency, TF over GST control) | 1.13 fold enrichment (6-mer frequency, TF over GST control) | 1.05 fold enrichment (6-mer frequency, TF over GST control) | 1.06 fold enrichment (6-mer frequency, TF over GST control) |
